Source: PubChem
EWS-Fli block: EWS/Fli-driven NR0B1 reporter inhibitors, primary screen, A673 cells, NR0B1 luciferase, luminescence, MLPCN library. viability-normalised. hit rate 0.67% among 350,000. inhibition, % at 12.6 µM;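 active = mean inhibition of at least 50% after viability correction, with every replicate also passing that limit; inconclusive = mean reaches 50% but only one of two replicates passes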;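 also: firefly luciferase signal divided by Alamar Blue viability fluorescence both relative to DMSO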
TROY NFkB inh: inhibitors of TROY-driven NF-kB signaling, primary screen, Q293 LMP1-TROYcd cells, NF-kB luciferase, uHTS. Q293 LMP1-TROYcd NF-kB luciferase reporter, 4 h. inhibition, % at 10 µM. hit rate 0.98% among 360,000. AID 1347056, 2019;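 active = compounds whose plate-normalised and pattern-corrected inhibition of the luciferase reporter signal at the single screening dose is 50% or more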
TWEAK Fn14 block: inhibitors of TWEAK-Fn14 signaling, primary screen, luciferase reporter cells, uHTS; inhibition, % at 10 µM; hit rate 2% among 360,000; TWEAK-stimulated Fn14 reporter cells, luciferase luminescence, 8 h; AID 1159606, 2016; in the data active = inhibition above about 50%
EBV LMP1 NFkB: EBV LMP1-driven NF-kappaB luciferase reporter inhibitors, primary screen, cell-based, luminescence, single point; LMP1-induced NF-kappaB luciferase reporter cells; inhibition, % at 12.5 µM; hit rate 0.69% among 350,000; AID 504558, 2011; in the data active = inhibition above about 41%; inconclusive = no clear call, values can overlap the other calls;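 also: 0% = neutral control wells and 100% = reference inhibitor control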
LGR2 inh: inhibitors of bursicon-induced LGR2 CRE-luciferase signal, primary screen, cell-based, HEK293, CRE-luciferase reporter, bursicon stimulation; AID 720647, 2013; Drosophila bursicon receptor LGR2 (rickets); hit rate 0.35% among 380,000; inhibition, % at 9.99 µM; bursicon-stimulated, 4 h;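 active = drop in luminescence signal, shown as inhibition above about 50% in the replicate tests, limit read from the data, passing the limit was not always enough; inconclusive = probably only some replicates passing the limit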;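 also: agonist challenge used bursicon conditioned medium at about half maximal strength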
PAX8 inh HTS: inhibitors of PAX8-driven TPO luciferase reporter, primary screen, RMG-I cells, single concentration. SteadyGlo, 24 h. hit rate 1.2% among 360,000. inhibition, % at 12.6 µM;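 active = mean replicate inhibition at least 60% with every replicate also reaching 60%; inconclusive = only one of the two criteria is met; inactive = mean below 60% and not all replicates reaching 60%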;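 also: luciferase light reporting Pax8 driven TPO promoter activity; plate controls were median of neutral control wells for no effect and mitoxantrone controls for full effect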
* = called active by the depositor; ? = inconclusive; · = no result shown. Rows were chosen to be rich in hits. Some 3.2% of all compounds tested hit in one or more screens of this group.

SMILES	EWS-Fli block	TROY NFkB inh	TWEAK Fn14 block	EBV LMP1 NFkB	LGR2 inh	PAX8 inh HTS
C[C@H](CO)N1C[C@H](C)[C@@H](CN(C)Cc2ccc(C(=O)Nc3ccccc3N)cc2)Oc2ccc(NS(=O)(=O)c3cccs3)cc2CC1=O	25	·	·	·	-25	16
C[C@@H]1CCCCO[C@@H](CN(C)Cc2ccc(C(F)(F)F)cc2)[C@@H](C)CN([C@H](C)CO)C(=O)c2cc(NC(=O)Nc3ccc(C(F)(F)F)cc3)ccc2O1	-18	·	·	·	-10	3
COc1ccc(NC(=O)N(C)C[C@@H]2Oc3c(NC(=O)Nc4ccc(C(F)(F)F)cc4)cccc3C(=O)N([C@H](C)CO)C[C@@H]2C)cc1	1	·	·	·	6	·
C[C@@H]1CN([C@H](C)CO)C(=O)c2c(c3ccccc3n2C)-c2ccccc2CO[C@H]1CN(C)C(=O)Nc1cccc(C(F)(F)F)c1	8	·	·	·	29	79*
Cc1sc(NC(=O)c2ccccc2)c(C(c2ccccn2)N2CCN(CCO)CC2)c1C (configuration not stated)	·	78*	65*	2	15	2
O=S(=O)(c1ccccc1)N1CCN(Cc2ccccc2)CC1	1	19	-2	-3	-5	-6
COC(=O)C[C@H]1C[C@H]2c3cc(NC(=O)C4CCC4)ccc3O[C@H]2[C@@H](CO)O1	-4	·	·	·	-24	-5
O=C(Nc1ccc(-c2cn3ccsc3n2)cc1)C1COc2ccccc2O1 (configuration not stated)	·	57*	45	-4	·	·
COc1ccc(CN(C)C[C@H]2OCCCC[C@@H](C)Oc3ccc(NC(=O)Nc4ccc(C(F)(F)F)cc4)cc3C(=O)N([C@H](C)CO)C[C@@H]2C)cc1	-1	·	·	·	·	2
CS(=O)(=O)N1CC(=O)N2[C@H](C1)[C@@H](c1ccc(C#CC3CCCC3)cc1)[C@@H]2CO	1	·	·	·	3	·
O=C1C=C(NCc2ccccc2)CCC1	0	6	5	2	-4	74*
COc1ccc(-c2coc3c(C(=O)Nc4cccc(C(C)=O)c4)cccc23)c(C)c1	-23	22	8	·	11	-20
Brc1ccc2ncnc(Nc3cccc4ccccc34)c2c1	·	34	61*	-1	18	·
COc1ccc(NC(=O)CN2CCC3(O)CCCCC3C2c2ccccc2OC)cc1 (configuration not stated)	·	·	·	·	11	·
C[C@@H]1CN([C@H](C)CO)C(=O)c2cc(C3=CCCC3)cnc2O[C@@H]1CN(C)S(C)(=O)=O	-5	·	·	·	12	-20
Cc1ccc(S(=O)(=O)N(C)C[C@@H]2Oc3ccc(NC(=O)CCCCCC(=O)Nc4ccccc4N)cc3C(=O)N([C@H](C)CO)C[C@H]2C)cc1	·	·	·	·	-13	-6
COc1cc2c(c(OC)c1OC)-c1ccc(OC)c(=O)cc1C(NC(=O)c1ccccc1)CC2 (configuration not stated)	?	1	47	3	-18	70*
CC(=O)c1ccccc1OCC(=O)Nc1cccc(S(=O)(=O)N2CCCC2)c1	-16	-4	1	46*	1	-7
CCCCCC(=O)N1CCN(c2ccc(C(C)=O)cc2F)CC1	0	-1	-3	77*	-8	-7
O=[N+]([O-])c1ccc(-c2cnc(SC(c3ccccc3)c3ccccc3)[nH]2)cc1	7	62*	79*	8	?	24
COc1ccc(NC(=O)Nc2ccc3c(c2)C(=O)N([C@H](C)CO)C[C@@H](C)[C@H](CN(C)Cc2ccc(C(F)(F)F)cc2)OCCCC[C@H](C)O3)cc1	61*	·	·	·	12	81*
O=C(NCC[C@@H]1CC[C@H](NS(=O)(=O)Cc2ccccc2)[C@@H](CO)O1)C1CCCC1	-1	·	·	·	-5	-6
O=C(O)c1cccc(Nc2nc3ccccc3nc2NS(=O)(=O)c2ccc(F)cc2)c1	4	21	13	2	0	-14
COc1cc(CNc2ncnc3c2ncn3[C@H]2CN(Cc3ccc(-c4ccccc4)cc3)C[C@@H](CO)O2)cc(OC)c1OC	35	45	69*	·	15	94*
COCCc1nc2ccc(C(=O)N(C)Cc3cccc(-n4nc(C)cc4C)c3)cc2o1	-11	60*	-2	-2	-12	-4
SMILES	EWS-Fli block	TROY NFkB inh	TWEAK Fn14 block	EBV LMP1 NFkB	LGR2 inh	PAX8 inh HTS
CN(C)S(=O)(=O)c1cc(NC(=O)CSc2nn(-c3ccc(Cl)cc3)c(=S)s2)ccc1Cl	·	41	83*	22	-11	25
Cc1noc(C)c1S(=O)(=O)Nc1ccc2c(c1)C(=O)N([C@H](C)CO)C[C@H](C)[C@@H](CN(C)S(=O)(=O)c1ccc(Cl)cc1)OCCCC[C@H](C)O2	-2	·	·	·	-5	54
O=[N+]([O-])c1ccc(Sc2nnnn2-c2ccccc2)c(Cl)c1	·	24	33	24	3	·
O=C(CCCCCCCC(=O)c1ccccc1)c1ccccc1	2	-22	3	-20	·	-11
COc1cccc2sc3cc(C#CC4(O)CCCCC4)ccc3c(=O)c12	-40	-70	13	-11	98*	-61
C/C=C/c1ccc([C@@H]2[C@H](CO)N3C(=O)CN(Cc4ccc(C(=O)OC)cc4)C[C@@H]23)cc1	6	·	·	·	-13	-11
COc1ccc(-n2c(C)cc(C(=O)CSc3ccc(NC(C)=O)cc3)c2C)cc1	·	-4	5	-2	-4	-116
CCOC(=O)c1cc(-c2ccccc2)sc1NC(=O)C(C)(C)C	·	-1	96*	-7	·	·
C=CCNC(=O)c1cc(-c2ccncc2)nc2c(C)cc(C)cc12	4	84*	-8	-5	0	·
Cc1ccc(NC(=S)NNc2ncc(C(F)(F)F)cc2Cl)c(C)c1	·	21	9	7	·	·
C[C@H](CO)N1C[C@H](C)[C@H](CN(C)S(=O)(=O)c2ccc(F)cc2)Oc2c(NC(=O)c3ccc(-c4nccs4)cc3)cccc2C1=O	2	·	·	·	·	·
Cc1cccc(OCc2nnc(SCc3nc4ccccc4c(=O)[nH]3)o2)c1	·	-6	-18	0	·	·
CC(C)CC#Cc1ccc2c(c1)O[C@H](CN(C)Cc1ccc(C(=O)O)cc1)[C@@H](C)CN([C@H](C)CO)S2(=O)=O	2	·	·	·	·	80*
CCN=C1NC(c2ccc(Cl)cc2)C(C(=O)OC)=C(C)N1Cc1cccc(C(F)(F)F)c1 (configuration not stated)	14	·	·	·	12	6
C[C@@H]1CCCCO[C@@H](CN(C)Cc2ccc(Cl)c(Cl)c2)[C@H](C)CN([C@@H](C)CO)C(=O)c2cc(NC(=O)CCC(F)(F)F)ccc2O1	3	·	·	·	6	88*
